# Laboratory results as given in PubChem BioAssay AID504332 (National Center for Advancing Translational Sciences (NCATS), 2011).
# Where “and” joins values, the source holds several entries; their conditions need not be identical. Equal values may be shown once. Hit rate of the full screen: of about 350,000 compounds, about 31,000 (8.9%) were called active. Entries that show only a call come without a potency. Not shown: some 15% with an inconclusive outcome. Calls come from the whole dose curve; as a rule, active = well fitted inhibition curve with a large enough effect; inconclusive = small, poorly fitted or top-dose-only effect; inactive = no such curve, though single readings can be large or run the other way. The sample as a whole holds a higher share of actives than the screen did. A structure can be active in one record and inactive in another.
# Target: Histone-lysine N-methyltransferase EHMT2 (Homo sapiens) (UniProt Q96KQ7)
# Sequence (Q96KQ7 913-1193 limits assumed): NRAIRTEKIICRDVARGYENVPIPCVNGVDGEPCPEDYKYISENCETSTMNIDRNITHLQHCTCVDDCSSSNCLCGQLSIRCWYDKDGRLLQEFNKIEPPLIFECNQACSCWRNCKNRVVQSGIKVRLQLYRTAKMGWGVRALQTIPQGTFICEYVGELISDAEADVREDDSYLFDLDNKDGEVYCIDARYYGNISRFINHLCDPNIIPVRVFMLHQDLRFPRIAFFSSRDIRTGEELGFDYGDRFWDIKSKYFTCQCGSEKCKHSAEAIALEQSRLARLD
# Test: qHTS Assay for Inhibitors of Histone Lysine Methyltransferase G9a; note: nearly all actives have a fitted effect of over 75% in size
# Conditions: G9a H3K9 monomethylation, AlphaScreen, 2 h; series mostly up to 59 µM
# Summary of the method: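 Enzyme 20 nM + cpd, 15 min RT; add b-H3K9 pep 500 nM / SAM 20 uM; 2 h RT; anti-H3K9me1 Ab 0.5 ug/mL + SA donor / anti-rabbit acceptor beads 20 ug/mL each, 10 min; AlphaScreen read.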
# Potency is the fitted concentration of half-maximal effect.
SMILES,Potency,"activity, negative = inhibition"
COc1ccc(C(=O)NC(=S)N2CCNC(=O)C2CC(=O)OC(C)C)cc1 (stereo not drawn),25.1 µM (active),
Cc1nc2ccc(NC(=S)N3CCC(C)CC3)cc2nc1C,44.7 µM (active),
Cc1cc(C)cc(NC(=O)N2CCCCCCC2)c1,,6.79% [at 102 µM] (inactive)
Cc1ccc(-c2nnc(CN3CCN(C)CC3)o2)cc1,inactive,
O=C(NCCC1=CCCCC1)c1ccc2c(c1)N(Cc1ccccc1F)C(=O)c1ccccc1S2(=O)=O,inactive,
CC(Sc1ncnc2c1cnn2-c1ccccc1)C(=O)Nc1ccc(N2CCOCC2)cc1 (stereo not drawn),,9% [at 0.501 µM] (inactive)
COc1ccc(C(=O)CSc2nc(C)cc(C)n2)cc1[N+](=O)[O-],inactive,
Cc1ccc(-c2nnc(SCc3ccccc3C)o2)cc1,inactive,
CCCCn1c(N)c(N(CC(C)C)C(=O)CSc2ccc([N+](=O)[O-])cc2)c(=O)[nH]c1=O,50.1 µM (active),
CCn1c(Cc2ccc(OC)cc2)nnc1SCC(=O)Nc1ccc(N2CCOCC2)cc1,,6.79% [at 102 µM] (inactive)
O=C(CSc1ncc(CO)n1Cc1ccc(F)cc1)NCc1ccco1,inactive,
COc1ccc(C2CC(=O)Oc3ccc(C(C)(C)C)cc32)cc1 (stereo not drawn),inactive and 44.7 µM (active),
Cn1c(=O)c2c(SCC(=O)NCC3CCCO3)nc(-c3ccccc3F)nc2n(C)c1=O (stereo not drawn),inactive,
O=C(COc1ccccc1O)NC1CCCC1,inactive,
Cc1cccc(S(=O)(=O)c2cn(Cc3ccccc3)c3cc(N4CCOCC4)c(F)cc3c2=O)c1,inactive,
Cc1ccc(OCC(O)CN2CCN(CC(O)COc3ccc(C)cc3Cl)CC2)c(Cl)c1 (stereo not drawn),inactive,
Cc1nn(CC(=O)NC2CCCCC2)c(=O)c2cccn12,inactive,
Cc1onc(-c2ccccc2)c1C(=O)Nc1ccccc1C#N,,14.5% [at 102 µM] (inactive)
Cn1cc(S(=O)(=O)N2CCCCCC2)cc1C(=O)N1CCN(c2ccc(F)cc2)CC1,inactive,
COc1cc(OC)c(NC(=O)c2c3c(nn2C)-c2ccccc2SC3)cc1Cl,inactive,
CC(C)C(C)NC(=O)COc1nc2ccccc2nc1N(C)C1CCCCC1 (stereo not drawn),inactive,
O=C(CCc1nc(CN2CCN(S(=O)(=O)c3ccc(Cl)cc3)CC2)no1)N1CCCCC1,inactive,
Cc1ccc2sc(N(Cc3cccnc3)C(=O)C3COc4ccccc4O3)nc2c1C (stereo not drawn),inactive,
COC(=O)C1=C(NC(=O)C(C)(C)C)CCS1,1.41 µM (active),

SMILES,Potency,"activity, negative = inhibition"
COc1ccc(C(=O)N(Cc2ccc(N(C)C)cc2)C2CCS(=O)(=O)C2)cc1 (stereo not drawn),inactive,
CN1CCCN(S(=O)(=O)c2ccc3c(c2)OCCO3)CC1,inactive,
CN1c2ccc(Cl)cc2-c2nc(SCC(=O)Nc3cc(F)ccc3F)ncc2S1(=O)=O,inactive,
O=C(NC(Cc1ccccc1)C(=O)N1CCCC(C(F)(F)F)C1)c1ccccc1 (stereo not drawn),inactive,
CCOC(=O)c1sc(=S)n2c1[nH]c(=O)c1ccc(C(=O)OC)cc12,7.94 µM (active),
CCOCCCNC(=O)c1cc2c(=O)n3ccccc3nc2s1,inactive,
O=C(COC(=O)c1ccccc1SCC(=O)N1CCCC1)Nc1ccccc1OC(F)F,,13.9% [at 0.501 µM] (inactive)
Cc1nc2ccc(NC(=O)C3CCCCC3)cc2s1,,8.28% [at 12.7 µM] (inactive)
CCOc1ccc(NC(=O)C(CC(C)C)N2Cc3ccccc3C2=O)cc1 (stereo not drawn),inactive,
CC1CCCCN1S(=O)(=O)CCNC(=O)c1ccccc1 (stereo not drawn),inactive,
Cc1ccc(N2C(=O)CC(Nc3cccc4ccccc34)C2=O)cc1 (stereo not drawn),14.1 µM (active),
Cc1[nH]c2ccccc2c1C(c1ccccc1)c1cccs1 (stereo not drawn),inactive,
COCCn1c(SCC(=O)c2cc(C)ccc2C)nc2cc(C(=O)NC3CCCC3)ccc2c1=O,inactive,
CCc1nnc(SCc2c(F)cccc2Cl)c2cc3sccc3n12,inactive,
Oc1cc(O)c2c(c1)OC(c1ccc(O)c(O)c1)C(O)C2 (stereo not drawn),2.51 µM (active),
O=S(=O)(c1ccc(Br)cc1)c1nnn2c1nc(N1CCOCC1)c1sccc12,inactive,
CCOc1ccccc1NC(=O)CN1CCN(S(=O)(=O)c2ccc(Br)cc2)CC1,inactive,
O=C(Nc1ccc(F)cc1F)c1ccc2c(=O)n3c(nc2c1)CCCCC3,inactive,
CC1CCN(c2ccc(-c3ccc(NC(=O)c4ccco4)cc3)nn2)CC1,inactive,
Cc1ccc(/C=N/NC(=O)Cn2ccc(C(F)(F)F)n2)o1,,-9.13% [at 102 µM] (inactive)
O=C(CCC(=O)c1ccccc1)NCc1cccc(C(F)(F)F)c1,inactive,
COc1cc(Br)cc2cc(S(=O)(=O)c3ccccc3)c(=O)oc12,inactive,
CC(=O)c1ccc(N2CCN(CC(=O)Nc3ccccc3N3CCOCC3)CC2)cc1,inactive,
CSc1ccccc1NC(=O)CCS(=O)(=O)c1nc(-c2cccs2)cc(C(F)(F)F)n1,3.16 µM (active),
